Source: PubChem BioAssay (The Scripps Research Institute Molecular Screening Center)
FBW7 act – activators of human E3 ligase FBW7. Q969H0. AlphaScreen FBW7–phospho-cyclin E peptide binding, activator screen. normalized activity (activation), % at 26.1 µM. 0.13% of 650,000 active; in the data active = normalized activity above about 1.9%;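 also: purified mutant Fbw7 with reduced substrate affinity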
MITF primary – blocks human microphthalmia-associated transcription factor. inhibition, % at 2.6 µM. AlphaScreen MITF homodimerization, bead proximity signal. O75030. 0.91% of 650,000 active; in the data active = inhibition above about 50%
Target sequence (O75030 whole entry, looked up): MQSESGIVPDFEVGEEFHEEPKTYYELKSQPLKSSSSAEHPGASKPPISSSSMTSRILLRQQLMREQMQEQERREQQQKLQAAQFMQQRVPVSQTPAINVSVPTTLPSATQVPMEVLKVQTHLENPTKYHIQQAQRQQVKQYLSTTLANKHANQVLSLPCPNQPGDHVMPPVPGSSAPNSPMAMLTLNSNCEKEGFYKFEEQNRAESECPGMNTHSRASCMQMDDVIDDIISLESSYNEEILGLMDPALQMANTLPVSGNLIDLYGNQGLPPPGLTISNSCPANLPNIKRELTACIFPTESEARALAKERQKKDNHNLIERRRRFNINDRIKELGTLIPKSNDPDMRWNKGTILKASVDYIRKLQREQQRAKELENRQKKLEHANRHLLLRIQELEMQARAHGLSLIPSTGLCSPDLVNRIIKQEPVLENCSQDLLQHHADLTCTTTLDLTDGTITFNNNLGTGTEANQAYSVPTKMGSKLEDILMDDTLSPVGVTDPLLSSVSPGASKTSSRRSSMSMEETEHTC
GPR151 activ – human GPR151 activation. Q8TDV0. PathHunter beta-arrestin GPR151 cells, luminescence. activation, % at 11.2 µM. 1% of 650,000 active; in the data active = activation above about 4.9%
TEAD-YAP block – TEAD-YAP interaction inhibition; HEK-TIYL cells, TEAD-Gal4/YAP UAS-luciferase luminescence; 1.4% of 640,000 active; inhibition, % at 9.12 µM; in the data active = inhibition above about 32%
MITF confirm – human MITF inhibition, confirmation | shares compounds with MITF primary | AlphaScreen MITF homodimerization, biotin/His-MITF beads | inhibition, % at 2.6 µM | 16% of 4,700 active | AID 1259372;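 active = inhibition above a cutoff derived from the DMSO control wells, cut at about 28% in these data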;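 also: inhibitors lower the bead chemiluminescence by keeping MITF from dimerizing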
AS interf DR – optically interferes with AlphaScreen signal in dose response; AlphaScreen optical interference counterscreen, cell-free; shares compounds with MITF primary; AID 1259373; 6% of 480 active; IC50, µM; call rule not given here
AlphaScreen intf2 – AlphaScreen optical interference, counter-screen; AID 1259376; shares compounds with MITF primary; inhibition, % at 2.6 µM; LysRS AlphaScreen counterscreen, signal interference, triplicate; 7.6% of 4,700 active;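 active = inhibition above a cutoff derived from the DMSO control wells, cut at about 30% in these data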
Numbers stand for hits; i = inactive; nt = no result shown. Hits are enriched below; roughly 3.5% of the tested compounds scored in any of these assays.

SMILES	FBW7 act	MITF primary	GPR151 activ	TEAD-YAP block	MITF confirm	AlphaScreen intf2	others
CCCCc1ncc(CN2CCC3(CCC(CNC(=O)c4ccccc4)O3)CC2)[nH]1 (stereo not drawn)	i	84.1	i	i	i	i
O=C(OC1CCCC1=O)c1ccc(S(=O)(=O)N2CCCCC2)cc1 (stereo not drawn)	i	74	i	i	65	i	AS interf DR=i
CNC(=O)c1cc(F)c(F)cc1Nc1cc(Nc2ccc(N3CCOCC3)cc2OC)ncc1C(F)(F)F	i	i	i	i	nt	nt
Brc1ccccc1CN1CCN(Cc2ccco2)CC1	i	78.5	i	i	i	i
CC(=O)c1cccc(-c2nc(NCCN(C(C)C)C(C)C)c3ncn(-c4ccccc4)c3n2)c1	i	i	i	i	nt	nt
CS(=O)(=O)Nc1ccc(C(=O)Nc2ccccc2C(=O)NCCc2ccccc2)cc1	i	i	i	i	nt	nt
COc1cccc(C(=O)N2CCN(Cc3cccc(Br)c3)CC2)c1	i	54	i	i	i	i
COc1ccc(C2Nn3c(C)nnc3SC2C(=O)N2CCCCC2)cc1Cl (stereo not drawn)	i	i	i	i	nt	nt
CN(C)C(CNCC(O)COc1ccccc1)c1cccs1 (stereo not drawn)	i	70.6	i	i	i	i
Nc1nnnn1/N=C/C=C/c1cccc([N+](=O)[O-])c1	i	i	i	i	nt	nt
COc1ccc(Nc2nc(N)nc(CN3CCN(c4ccccn4)CC3)n2)cc1	i	i	i	i	nt	nt
Cc1ccc(Cc2cnc(NC(=O)CSc3nc(C)cc(C)n3)s2)cc1	i	i	i	i	nt	nt
Cn1c2ccc(F)cc2c2nnc(SCC(=O)NCc3ccccc3)nc21	i	i	i	i	nt	nt
C/C(CC12CC3CC(CC(C3)C1)C2)=N\NC(N)=O	i	53	i	i	i	i
CC1CCN(Cc2ccc(-c3nnn(CC(=O)Nc4ccc(F)cc4)n3)cc2)CC1	i	88	i	i	i	i
O=C(/C=C/c1ccco1)Nc1c[nH]c(=O)[nH]c1=O	i	52	i	i	32	i	AS interf DR=i
CCOC(=O)CCCCC(=O)c1[nH]c(=O)n(C)c1C	i	106	i	i	95	80
COC(=O)c1cc(Oc2nc(C)nc3sc4c(c23)CCC4)cc(C(=O)OC)c1	i	i	i	i	nt	nt
COc1ccc(CN2CCN(CC3CC=CCC3)CC2)cc1 (stereo not drawn)	i	61	i	i	i	i
O=C(CN1CCN(CC(=O)c2ccco2)CC1)NCc1ccccc1Cl	i	65.6	i	i	i	i
Cc1ccc(CN2CCN(C3CCCCCC3)CC2)cc1	i	68.8	i	i	i	i
Cc1ccc(NC(=O)CCC(=O)OCC(=O)c2ccc(Br)cc2)cc1Cl	i	i	i	i	nt	nt
Cc1nnc(CNC(=O)c2ccc(-n3cccc3)cc2)o1	i	55.1	i	i	55.3	i	AS interf DR=i
CN1CCN(Cc2cc(Br)c(O)c3ncccc23)CC1	i	105	i	84	113	101
O=C(NCc1cccs1)C1(c2ccc(F)cc2)CC1	i	i	i	i	nt	nt
SMILES	FBW7 act	MITF primary	GPR151 activ	TEAD-YAP block	MITF confirm	AlphaScreen intf2	others
C(=N\Nc1nc2ccccc2[nH]1)/c1cccc(/C=N/Nc2nc3ccccc3[nH]2)c1	i	i	i	i	nt	nt
Cc1cc(Cl)cc(Cl)c1OCCOCCNCCN	i	65	i	i	i	i
O=C(NCc1cccc(C(F)(F)F)c1)c1csc(Nc2ccc(C(F)(F)F)cc2)n1	i	i	i	i	nt	nt
Cc1cccc(Cl)c1OCCOCCNCCN	i	60.7	i	i	i	i
CCOC(=O)c1ccc(NC(=O)CSc2ccc(F)cc2)cc1	i	54	i	i	i	i
O=C(CNCC1CCCO1)Nc1ccccc1N1CCCCC1 (stereo not drawn)	i	60	i	i	i	i
O=C(COc1ccc(Cl)cc1Br)N/N=C/c1ccc([N+](=O)[O-])s1	i	i	i	i	nt	nt
Cc1cc(C)c(OCCN2CCOCC2)c(Cl)c1	i	54	i	i	i	i
CCCCC(CC)CNCC(O)COCc1ccc(OC)c(OC)c1 (stereo not drawn)	i	65	i	i	i	i
Cc1nc(N2CCCCC2C)c2c(C)c(C(=O)N3CCN(c4cccc(Cl)c4)CC3)sc2n1 (stereo not drawn)	i	i	i	i	nt	nt
COc1ccc(-n2c(C)c(C)n3c4c(=O)n(CC(C)=O)c(=O)n(C)c4nc23)c(OC)c1	i	i	i	i	nt	nt
